# Assay results reported in PubChem BioAssay (Tox21).
# Inconclusive results are not listed. Values without a mark were called inactive. Activity calls are given as the source filed them. Calls follow the shape of the dose curve; as a rule, active = well fitted activation curve with a large enough effect in the repeat runs; inconclusive = weak or mixed curves; inactive = flat fitted curve, though single readings scatter.
# Test: A CellTox Green Cytotoxicity Assay to monitor cytotoxicity in HepG2 cells - 16 hour (AID 1224876); also: nearly all actives have a fitted effect of over 45% in size
# Conditions: CellTox Green fluorescence; series mostly up to 76.8 µM; cytotoxicity increase: at the top concentration
# Excerpt: National Center for Advancing Translational Sciences [NCATS]
# NIH Chemical Genomics Center [NCGC]
# U.S. Environmental Protection Agency [EPA]
# National Institutes of Environmental Health Sciences [NIEHS]
# National Toxicology Program [NTP]
# Cell-based models are critical for drug discovery. Determining the natural cytotoxic effects resulting from test compounds is an essential research activity. A CellTox Green Cytotoxicity Assay to monitor cytotoxicity in real time of continues cell culture during 40 hours of the compound treatment was used to screen Tox21 10K library compounds in HepG2 cells. CellTox Green Cytotoxicity Assay is a nonlytic, homogeneous, biofluorescent method to measure cytotoxicity in cell culture after experimental manipulation. The assay system uses a proprietary asymmetric cyanine dye that is excluded from viable cells but preferentially stains the dead cell's DNA. […] Viable cells produce no appreciable increases in fluorescence. Therefore, the fluorescence signal produced by the binding interaction with dead cell DNA is proportional to cytotoxicity.
# The mixture of HepG2 cell suspension and reagents were dispensed at 600cells/6 ul/well in 1536-well tissue culture treated black solid bottom plates using a Multidrop dispenser. After the assay plates were incubated at a 37 C/5% CO2 incubator for 5 hours, 23 nL of compounds dissolved in DMSO, positive and negative controls was transferred to the assay plate by a pintool work station. The plates were incubated at 37 C for 40 hours. The fluorescence intensity were measured at 0h, 8h, 16h, 24h, 32h and 40h time points using ViewLux plate reader during compound treatment.
# % is scaled to controls: 0 for no effect and ±100 for the full control effect; potency is read from the fitted curve at half-maximal effect.
Structure (SMILES),Potency,cytotoxicity increase
[CH3][Sn]([CH3])([Cl])[Cl],inactive,
CC(C)(Cl)[N+](=O)[O-],,6.45%
CCOP(=S)(OCC)Oc1cc(Cl)c(Br)cc1Cl,,-7.76%
CCCN(CCCl)c1c([N+](=O)[O-])cc(C(F)(F)F)cc1[N+](=O)[O-],,-13.7%
COCCOCCO,,-12.4%
O=C(OC1CCCCC1)c1ccccc1C(=O)OC1CCCCC1,,5.32%
Clc1cccc2ccccc12,,6.49%
O=NN1CCCCCC1,,-4.67%
N#CCC#N,,-4.56%
CC(C)=CCOc1c2occc2cc2ccc(=O)oc12,,-15.9% [at 35.3 µM]
C=COC(C)=O,,8.49%
CC(=O)[C@H]1CC[C@H]2[C@@H]3CC[C@H]4C[C@](C)(O)CC[C@]4(C)[C@H]3CC[C@]12C,,-5.04% [at 35.3 µM]
COc1nn(C(=O)NS(=O)(=O)c2ccccc2OC(F)(F)F)c(=O)n1C,35.5 µM (active),
NCCCNCCCN,,2.74%
CCBr,,-8.37%
C=CCN1CC[C@]23c4c5ccc(O)c4O[C@H]2C(=O)CC[C@@]3(O)[C@H]1C5,,13.1% [at 35.3 µM]
OCCCBr,,-10.6%
C=CC(=O)OC,,-7.91%
O=[N+]([O-])c1cc(C(F)(F)F)cc([N+](=O)[O-])c1Cl,,2.7%
CC(=O)c1cc2c(cc1C)C(C)(C)C(C)CC2(C)C (stereo not given),38.9 µM (active),

Structure (SMILES),Potency,cytotoxicity increase
COP(=S)(OC)Oc1ccc([N+](=O)[O-])cc1Cl,,-0.309%
COc1c(C(C)(C)C)cc([N+](=O)[O-])c(C)c1[N+](=O)[O-],,7.57%
O=C(Nc1ccccc1)Nc1ccnc(Cl)c1,,4.58%
C(=NC1CCCCC1)=NC1CCCCC1,inactive,
c1ccc(C2CC2)c(OCC2=NCCN2)c1,,4.9% [at 35.3 µM]
O=[N+]([O-])c1ccccc1CCl,,7.86%
O=NN1CCNCC1,,-1.61%
Clc1ccc(C2(Cn3cncn3)CC(Br)CO2)c(Cl)c1 (stereo not given),,18.1%
CCOP(O)OCC,,-20.1%
Brc1ccc(Oc2ccccc2)cc1,inactive,
C=CC(=O)OC(C)(C)C,,-0.746%
CCCCCCCCOC(=O)c1ccc(C(=O)OCCCCCCCC)c(C(=O)OCCCCCCCC)c1,,1.02%
CCC(Cl)CCl (stereo not given),,-4.2%
CC1(C)CCC(Cc2ccc(Cl)cc2)C1(O)Cn1cncn1 (stereo not given),54.9 µM (active),
O=S1(=O)OC(c2cc(Br)c(O)c(Br)c2)(c2cc(Br)c(O)c(Br)c2)c2ccccc21,,-21.4%
O=C(NC(=O)c1c(F)cccc1F)Nc1cc(Cl)c(Oc2ncc(C(F)(F)F)cc2Cl)c(Cl)c1,,-9.18%
C/C(=C\c1ccccc1)[N+](=O)[O-],,36.7%
CCOC(=O)CBr,,-3.17%
O=C(O)C(F)(F)C(F)(F)C(F)(F)C(F)(F)C(F)(F)C(F)(F)C(F)(F)C(F)(F)C(F)(F)F,,0.0142%
CC1Sc2c(C(=O)O)c(=O)c3cc(F)c(N4CCNCC4)cc3n21 (stereo not given),,-16.6% [at 35.3 µM]
